ARNT TACC3 PPI: disruptors of ARNT/TACC3 protein interaction, primary screen, biochemical, AlphaScreen, single concentration; AlphaScreen His-ARNT PAS-B/GST-TACC3 binding, luminescence; TACC3 fragment carries E629A point mutation; inhibition, % at 9.99 µM; hit rate 0.66% among 390,000; AID 623870, 2012;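 active = mean inhibition of replicates at least 50% and at least half of replicates each reaching 50%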;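 also: 0% = complete ARNT plus TACC3 wells and 100% = ARNT alone without TACC3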
CendR NRP1 mod: modulators of CendR peptide binding to NRP-1, primary screen, biochemical, fluorescence polarization, uHTS; FAM-RPARPAR peptide binding to NRP-1; hit rate 0.85% among 360,000; AID 602438, 2012; inhibition, % at 25 µM; Neuropilin-1 (Homo sapiens), O14786;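 active = inhibition or corrected inhibition above about 18%, plus a signal ratio from 0.5 to 1.5, limit read from the data, passing the limit was not always enough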
PDI turbidity: inhibitors of human PDI, primary screen, biochemical, turbidity, single point, plate reader. Protein disulfide-isomerase (Homo sapiens), P07237. PDI insulin aggregation turbidity, A650, 90 min. hit rate 0.052% among 350,000. inhibition, % at 10 µM;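 active = mean inhibition across replicates of 30% or more, whatever share of single replicates reach that level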
Target sequence (P07237 whole entry, looked up): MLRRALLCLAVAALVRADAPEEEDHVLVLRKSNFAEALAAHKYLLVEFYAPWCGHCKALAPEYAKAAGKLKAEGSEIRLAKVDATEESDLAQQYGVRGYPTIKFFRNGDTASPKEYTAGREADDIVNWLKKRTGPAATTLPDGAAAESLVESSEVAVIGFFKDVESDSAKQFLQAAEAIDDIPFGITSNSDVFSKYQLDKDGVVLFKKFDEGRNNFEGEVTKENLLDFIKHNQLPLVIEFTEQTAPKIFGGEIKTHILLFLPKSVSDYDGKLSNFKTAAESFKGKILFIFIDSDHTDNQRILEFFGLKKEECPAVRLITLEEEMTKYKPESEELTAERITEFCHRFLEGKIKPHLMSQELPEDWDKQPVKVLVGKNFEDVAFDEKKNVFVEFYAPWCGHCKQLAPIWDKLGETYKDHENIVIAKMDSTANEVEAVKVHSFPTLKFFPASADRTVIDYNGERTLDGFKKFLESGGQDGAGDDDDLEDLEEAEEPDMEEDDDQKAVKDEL
PglD DTNB: C. jejuni PglD acetyltransferase inhibitors, primary screen, biochemical, DTNB colorimetric, single point; inhibition, % at 12.5 µM; AID 602405, 2012; hit rate 0.098% among 360,000; UDP-N-acetylbacillosamine N-acetyltransferase PglD (Campylobacter jejuni); purified PglD enzyme, DTNB colorimetric CoA detection; in the data active = inhibition above about 16%, passing the limit was not always enough
ALR H2O2 inh: inhibitors of human ALR sulfhydryl oxidase, primary screen, biochemical, H2O2 detection, HRP-luminol luminescence, single point. purified ALR, DTT oxidation. inhibition, % (no concentration beside the values). hit rate 3.8% among 290,000. AID 485317, 2010;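 active = mean replicate inhibition above about 79%, with every replicate also reaching it, limit read from the data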
ERp5 block: inhibitors of ERp5-driven insulin aggregation, primary screen, biochemical, turbidity, absorbance 650 nm, single point; hit rate 0.05% among 350,000; inhibition, % at 9.99 µM; Protein disulfide-isomerase A6 (Homo sapiens), Q15084; 90 min;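 active = mean replicate inhibition above about 25%, with every replicate also reaching it, limit read from the data, passing the limit was not always enough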
Starred values were filed as active, the others as inactive; . = no result given. The sample as a whole holds a higher share of hits than the screen did.

SMILES	ARNT TACC3 PPI	CendR NRP1 mod	PDI turbidity	PglD DTNB	ALR H2O2 inh	ERp5 block
O=c1cnnc(N/N=C/c2ccccn2)[nH]1	78*	17	-2	-6	-5	2
CCN1[C@H](C(=O)NCC(F)(F)F)[C@@H](CO)[C@@H]2Cn3c(ccc(-c4ccccc4)c3=O)[C@@H]21	.	.	.	-6	.	.
CC(=O)c1ccc(NC(=O)C(NC(=O)c2ccccc2)=C(C)C)cc1	-8	2	-1	9	-13	0
CCNS(=O)(=O)c1ccc(NC(=S)N2CCc3ccccc32)cc1	53*	5	5	3	-15	-2
Cc1cc(NC2=CC(=O)C(=O)c3ccccc32)no1	37*	28*	-9	.	.	-7
Fc1ccccc1N1CCN(c2nnnn2-c2ccccc2)CC1	11	-3	4	5	-3	-2
Cc1cccc(C)c1-n1c(C)cc(/C=C2\NC(=O)NC2=O)c1C	-16	-7	3	-4	61	.
Clc1ccc(/C=N/c2c(-c3ccco3)nc3ccccn23)cc1	7	36*	5	4	.	.
CC(C)Cn1c(N)c(C(=O)COC(=O)c2cc(F)cc(F)c2)c(=O)n(C)c1=O	-17	-9	3	.	-1	-8
CC(C)Cc1ccc(C(C)C(=O)Nc2cccnc2)cc1 (centres undefined)	-13	7	-1	11	-31	4
Cc1c(Cl)cccc1NC(=O)CSC(N)=O	0	5	3	-1	99*	-4
COc1cccc(C(=O)Nc2ccc3c(c2)OC[C@H](C)N(C(C)=O)C[C@H](C)[C@@H](OC)CN(C)C3=O)c1	-1	.	.	2	.	0
CCC1C/C(=C\c2cc(OC)c(OC)cc2OC)C(=O)/C(=C/c2cc(OC)c(OC)cc2OC)C1 (centres undefined)	4	-142	-1	.	-16	.
C[C@H](CO)N1C[C@H](C)[C@@H](CN(C)S(=O)(=O)c2cccs2)Oc2ccc(NS(=O)(=O)c3cn(C)cn3)cc2CC1=O	4	.	.	1	.	2
CO[C@H]1CN(C)C(=O)c2ccc(NC(=O)C3CCCCC3)cc2OC[C@@H](C)N(Cc2nccs2)C[C@@H]1C	0	.	.	0	.	1
C/C(=N\Nc1ccc(Cl)cc1)c1ccncc1	10	2	3	-5	99*	8
CCCc1sc(N/N=C/c2ccccn2)nc1-c1ccc(Br)cc1	33*	-14	1	0	-2	-11
O=C(NC(CC(=O)N1CCN(c2ccccc2O)CC1)c1ccccc1)c1ccccc1Cl (centres undefined)	-6	4	-14	-2	99*	.
CC(C)Cc1ccc(C(C)C(=O)Nc2ccc(O)cc2)cc1 (centres undefined)	0	38*	-9	-8	71	0
COCCNC(=O)C[C@H]1C[C@@H]2c3cc(NC(=O)CC4CC4)ccc3O[C@@H]2[C@@H](CO)O1	-10	.	.	-3	.	7
CC1(C)Cc2nc3n[nH]c(N)c3cc2CO1	-1	0	5	-5	87*	.
CC(C)NC(=O)Nc1cccc2c1O[C@H](CN(C)C(=O)Nc1ccc(F)cc1)[C@H](C)CN([C@H](C)CO)C2=O	1	.	.	-3	.	-1
COC(=O)c1[nH]c2cc(OC)ccc2c1N=CN(C)C	0	-6	1	.	88*	3
COc1ccccc1CN1[C@H](CO)[C@H]2c3ccccc3N(C(=O)c3ccncc3)C[C@H]21	-2	.	.	2	.	0
COc1ccc(NC2CCCN(C(=O)c3cccc(N(C)C)c3)C2)cc1 (centres undefined)	8	-4	-5	-1	.	8
SMILES	ARNT TACC3 PPI	CendR NRP1 mod	PDI turbidity	PglD DTNB	ALR H2O2 inh	ERp5 block
CCOC(=O)c1c(N)sc2c(O)c(Br)ccc12	3	13	-2	6	98*	.
CCOC(=O)C(=O)Nc1nc(-c2ccccc2)c(-c2ccccc2)o1	-7	0	5	.	88*	1
CCOC(=O)/C(=N\Nc1cccc(C(F)(F)F)c1)N(CCOC)CCOC	.	0	2	-2	97*	.
COc1cccc(C#Cc2cnc3c(c2)C(=O)N([C@H](C)CO)C[C@H](C)[C@@H](CN(C)C)O3)c1	.	.	.	3	.	0
C[C@@H]1CN([C@H](C)CO)S(=O)(=O)c2ccc(-c3ccncc3)cc2O[C@@H]1CN(C)C	-10	.	.	4	.	3
C/C=C/c1cnc2c(c1)C(=O)N([C@@H](C)CO)C[C@H](C)[C@@H](CN(C)C(=O)Nc1ccc(F)cc1)O2	2	.	.	4	.	6
O=C1/C(=C/c2cccnc2)SC(=S)N1Nc1ccccc1	.	7	-2	1	92*	1
O=C(Cc1ccncc1)NCC[C@H]1CC[C@H](NS(=O)(=O)c2ccccc2Cl)[C@H](CO)O1	5	.	.	-1	.	-6
CC(=O)C1=C(NC(=O)c2ccccc2F)C[C@@H]2[C@H]1C2(C)C	-1	17*	-7	-5	22	.
Cc1oc(-c2ccccc2Cl)nc1CS(=O)CC(=O)NC1CC1 (centres undefined)	-20	4	8	7	99*	3
CN(C)S(=O)(=O)c1ccc(C(=O)N2CCN=C2SCc2cccnc2)cc1	-4	-16	6	-6	99*	.
C[C@H](CO)N1C[C@H](C)[C@@H](CN(C)S(=O)(=O)c2ccc(F)cc2)Oc2c(NS(=O)(=O)c3ccc(Cl)cc3)cccc2C1=O	.	.	.	3	.	.
C[C@H](CO)N1C[C@H](C)[C@H](CN(C)C)Oc2cc(-c3cccc(C#N)c3)ccc2S1(=O)=O	4	.	.	-3	.	-2
C[C@H](CO)N1C[C@H](C)[C@H](CN(C)C(=O)Nc2ccnc(N3CCOCC3)c2)OCc2ccccc2-c2ccccc2C1=O	12*	.	.	-1	.	-6
CO[C@H]1CN(C)C(=O)c2cc(NS(C)(=O)=O)ccc2OC[C@@H](C)N(C(=O)C2CCC2)C[C@@H]1C	-5	.	.	0	.	5
NC(=O)SCC(=O)Nc1cccc(Cl)c1	6	-17	0	.	99*	.
COC(=O)CN1C(=O)S/C(=C/c2ccc(N3CCCCC3)o2)C1=O	-22	126	-7	12	69	.
Cc1c(C(=O)Nc2ccc(S(=O)(=O)Nc3ncccn3)cc2)oc2ccc(Cl)cc12	16	1	1	-2	1	-2
Cc1nnc(NC(=O)CSc2ccc3nnc(-c4ccccn4)n3n2)s1	40	-5	-3	.	-4	-5
CC(=O)N1CCN=C1SCc1ccc(C(F)(F)F)cc1	-6	7	6	0	99*	3
Cn1nc(-c2ccc(Cl)cc2)c2cc(C(=O)NC3CC3)sc21	-19	-8	4	15	84*	10

Bioassay records deposited in PubChem BioAssay by several laboratories.
